For assay [1], the target named is Nuclear receptor subfamily 1 group I member 2 (Rattus norvegicus) (UniProt Q9R1A7). Nature of the assay: qHTS assay for small molecule activators of the rat pregnane X receptor (rPXR) signaling pathway (AID 651751; call rule not given here; also: 0% is about no effect). Conditions: rPXR reporter cells, luciferase (One-Glo), 24 h. For orientation: qHTS replaces the single test concentration by a dilution series.
Assay [2] in a line: Viability counterscreen for antagonist of constitutive androstane receptor (CAR) against the NCATS DSHEA and TCM libraries (AID 1794837).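 Also: compound exposure lasted 24 h before viability reading; 0% is about no effect.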 Conditions: CAR reporter cell line viability counterscreen, qHTS; series mostly up to 40 µM. The method in brief:
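Cell viability, CellTiter-Fluor, Ex/Em 405/540 nm, 1 h at 37C. HepG2-CYP2B6-hCAR, 2,500 cells/well; cpds + CITCO 48 uM final (antagonist mode), 24 h, 37C/5% CO2.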
For orientation: The purpose of a counterscreen is to sort out artefacts and off-target activity.

Assay [3] has as its target Nuclear receptor subfamily 1 group I member 3 (Homo sapiens) (UniProt Q14994). The assay is described as follows: Primary qHTS for agonist of constitutive androstane receptor (CAR) against the NCATS DSHEA and TCM libraries (AID 1794839).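 Also: HepG2 cells expressing human CAR with a CYP2B6 reporter plus PK11195 antagonist; 0% is about no effect.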 Conditions: CAR agonist reporter cells, qHTS luminescence, CAR antagonist co-added at 0.75 µM; series mostly up to 40 µM. The method in brief: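 Luminescence from ONE-Glo luciferase was the agonist read-out in HepG2-CYP2B6-hCAR cells exposed 24 h to test substances. Wells also held the CAR antagonist PK11195 at 0.75 µM final. Viability was by CellTiter-Fluor fluorescence.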

The nature of assay [4]: HepG2 viability counterscreen (readout 2: ATP content) against the NCATS DSHEA and TCM libraries (AID 1794840). Also: 0% is about no effect. Conditions: ATP content luminescence; series mostly up to 27.3 µM. Put shortly: (§1)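 1,000 HepG2 cells/well, 4 h attach; compounds ~24 h, 37C/5% CO2. Readout 1: GF-AFC 25 uM final, 30 min, fluorescence 380/510 nm. Readout 2: CellTiter-Glo, 30 min RT, luminescence.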

Assay [5] in a line: HepG2 viability counterscreen (readout 1: protease activity) against the NCATS DSHEA and TCM libraries (AID 1794841).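 Also: cells exposed to compounds for about 24 h before the protease read; 0% is about no effect.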 Conditions: qHTS concentration series; series mostly up to 27.3 µM. The method in brief:
as §1

Assay [6] concerns the target Cytochrome P450 2D6 (Homo sapiens) (UniProt P10635). Nature of the assay: qHTS for inhibitors of CYP2D6 against the NCATS DSHEA and TCM libraries (AID 1919972). Also: % is scaled to controls: 0 for no effect and ±100 for the full control effect. Conditions: CYP2D6 enzymatic inhibition, luminescence qHTS; series mostly up to 34.1 µM. The method in brief:
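CYP2D6 enzyme with pro-luciferin substrate in manufacturer buffer (typically 100 mM KPO4), preincubated 15 min RT with substances (most at 19.5 nM upward); NADPH regeneration system (1x) started 30–45 min RT reaction; P450-Glo luminescence read after 30 min; quinidine as intraplate control.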

The target of assay [7] is Cytochrome P450 2C9 (Homo sapiens) (UniProt P11712). The assay is described as follows: qHTS for inhibitors of CYP2C9 against the NCATS DSHEA and TCM libraries (AID 1919973). Also: % is scaled to controls: 0 for no effect and ±100 for the full control effect. Conditions: recombinant CYP2C9 enzyme activity, luminescence; series mostly up to 34.1 µM. The method in brief: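 Each CYP isoform and its pro-luciferin substrate, at isoform-specific final concentrations, were preincubated 15 min at RT with substances. NADPH regeneration solution (1x) started a 30-45 min reaction, and P450-Glo luminescence was read.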
Cytochrome P450 2C9 (Homo sapiens), sequence (P11712 whole entry, looked up, canonical isoform): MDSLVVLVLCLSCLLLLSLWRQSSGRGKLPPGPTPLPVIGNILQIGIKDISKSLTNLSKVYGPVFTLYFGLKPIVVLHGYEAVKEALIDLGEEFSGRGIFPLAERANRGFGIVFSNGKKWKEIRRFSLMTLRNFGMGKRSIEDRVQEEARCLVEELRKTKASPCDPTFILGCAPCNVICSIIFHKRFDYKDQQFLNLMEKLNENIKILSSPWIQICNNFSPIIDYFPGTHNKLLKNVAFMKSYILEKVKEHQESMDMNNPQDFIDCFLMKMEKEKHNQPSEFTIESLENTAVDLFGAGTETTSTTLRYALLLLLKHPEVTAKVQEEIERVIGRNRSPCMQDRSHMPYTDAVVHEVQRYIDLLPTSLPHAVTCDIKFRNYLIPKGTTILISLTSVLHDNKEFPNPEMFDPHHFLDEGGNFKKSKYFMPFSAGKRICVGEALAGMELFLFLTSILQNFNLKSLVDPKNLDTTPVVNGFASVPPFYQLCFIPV

For assay [8], the target named is Cytochrome P450 1A2 (Homo sapiens) (UniProt P05177). Nature of the assay: qHTS for inhibitors of CYPIA2 against the NCATS DSHEA and TCM libraries (AID 1919976). Also: potency is read from the fitted curve at half-maximal effect. Conditions: recombinant CYP1A2 enzyme activity, luminescence. The method in brief: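 Reaction started with 1x NADPH regeneration solution and run 30-45 min, room temperature, protected from light, after compounds sat 15 min with CYP1A2 and pro-luciferin substrate. P450-Glo detection gave luminescence; furafylline served as control.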
Cytochrome P450 1A2 (Homo sapiens), sequence (P05177 whole entry, looked up): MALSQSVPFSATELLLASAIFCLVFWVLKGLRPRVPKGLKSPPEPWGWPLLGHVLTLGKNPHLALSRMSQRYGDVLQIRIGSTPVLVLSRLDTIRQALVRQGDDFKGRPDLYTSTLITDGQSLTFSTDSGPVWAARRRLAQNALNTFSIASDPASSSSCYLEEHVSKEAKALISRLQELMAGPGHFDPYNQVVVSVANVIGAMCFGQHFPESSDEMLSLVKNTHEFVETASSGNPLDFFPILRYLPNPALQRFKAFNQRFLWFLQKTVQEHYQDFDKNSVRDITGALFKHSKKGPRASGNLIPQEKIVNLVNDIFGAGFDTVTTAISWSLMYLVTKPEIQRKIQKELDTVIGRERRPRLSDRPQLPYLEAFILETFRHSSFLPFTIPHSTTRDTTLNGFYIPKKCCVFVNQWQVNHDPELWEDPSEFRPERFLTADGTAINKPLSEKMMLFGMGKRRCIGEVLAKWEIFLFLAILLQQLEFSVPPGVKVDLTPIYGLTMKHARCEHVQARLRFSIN

The nature of assay [9]: Dual reporter qHTS for agonist of Pregnane X Receptor (hPXR) against the NCATS DSHEA and TCM libraries: Fluorescence readout (AID 1920058). Also: 0% is about no effect. Conditions: PXR dual reporter cells; series mostly up to 40 µM. Put shortly:
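Viability readout (CellTiter-Fluor, 405/540 nm, 1 h) from agonist-mode PXR dual reporter in hPXR-Luc HepG2 cells. Substances ~24 h, 37 °C, 5% CO2; rifampicin reference, tetraoctyl ammonium bromide cytotoxic control.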

In assay [10] the target is Nuclear receptor subfamily 1 group I member 2 (Homo sapiens) (UniProt O75469). Nature of the assay: Dual reporter qHTS for antagonist of Pregnane X Receptor (hPXR) against the NCATS DSHEA and TCM libraries: Luminescence Readout (AID 1920060).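 Also: HepG2 cells carrying hPXR luciferase reporter stimulated with rifampicin at 2 µM; 0% is about no effect.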 Conditions: hPXR dual reporter cells, luciferase luminescence, antagonist mode; series mostly up to 40 µM. Put shortly:
(§2)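 In antagonist mode, 2 uM rifampicin was added to hPXR-Luc HepG2 cells alongside test substances, incubated 24 h at 37 C; luminescence gave reporter activity, and CellTiter-Fluor fluorescence (405/540 nm) gave viability.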

The nature of assay [11]: Dual reporter qHTS for antagonist of Pregnane X Receptor (hPXR) against the NCATS DSHEA and TCM libraries: Fluorescence Readout (AID 1920061). Also: 0% is about no effect. Conditions: PXR dual reporter cells, antagonist mode; series mostly up to 40 µM. Put shortly: as §2

Molecules are shown by their SMILES. A number with no mark means an inactive call. Inconclusive results are not listed. Active and inactive are the calls of the source. Unless noted, calls follow the shape of the dose curve; as a rule, active = well fitted curve in the direction sought with a large enough effect; inconclusive = small, poorly fitted or top-dose-only effect, or another doubt; inactive = no such curve, though single readings can be large; an effect the other way counts as inactive or inconclusive.

Nuclear receptor subfamily 1 group I member 2 (Homo sapiens), sequence (O75469 whole entry, looked up): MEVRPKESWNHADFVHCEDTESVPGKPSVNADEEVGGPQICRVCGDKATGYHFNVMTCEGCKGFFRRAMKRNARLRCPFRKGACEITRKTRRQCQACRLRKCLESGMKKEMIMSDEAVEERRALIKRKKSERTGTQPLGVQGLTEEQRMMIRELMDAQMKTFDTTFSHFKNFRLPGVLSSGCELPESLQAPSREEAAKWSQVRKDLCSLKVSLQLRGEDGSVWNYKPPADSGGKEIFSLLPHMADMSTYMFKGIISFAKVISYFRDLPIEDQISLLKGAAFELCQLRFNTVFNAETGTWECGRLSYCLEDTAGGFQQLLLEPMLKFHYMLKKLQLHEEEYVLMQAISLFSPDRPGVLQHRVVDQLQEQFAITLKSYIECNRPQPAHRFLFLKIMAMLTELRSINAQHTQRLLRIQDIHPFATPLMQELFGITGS
Nuclear receptor subfamily 1 group I member 3 (Homo sapiens), sequence (Q14994 whole entry, looked up): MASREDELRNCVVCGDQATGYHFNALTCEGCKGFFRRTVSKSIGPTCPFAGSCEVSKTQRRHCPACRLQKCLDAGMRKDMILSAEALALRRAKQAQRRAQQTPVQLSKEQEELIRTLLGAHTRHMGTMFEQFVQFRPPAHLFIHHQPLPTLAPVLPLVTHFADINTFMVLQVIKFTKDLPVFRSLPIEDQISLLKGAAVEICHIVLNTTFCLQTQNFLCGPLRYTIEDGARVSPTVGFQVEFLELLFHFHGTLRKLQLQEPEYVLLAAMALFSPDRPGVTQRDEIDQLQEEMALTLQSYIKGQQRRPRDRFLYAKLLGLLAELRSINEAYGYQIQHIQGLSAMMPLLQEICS
Nuclear receptor subfamily 1 group I member 2 (Rattus norvegicus), sequence (Q9R1A7 whole entry, looked up): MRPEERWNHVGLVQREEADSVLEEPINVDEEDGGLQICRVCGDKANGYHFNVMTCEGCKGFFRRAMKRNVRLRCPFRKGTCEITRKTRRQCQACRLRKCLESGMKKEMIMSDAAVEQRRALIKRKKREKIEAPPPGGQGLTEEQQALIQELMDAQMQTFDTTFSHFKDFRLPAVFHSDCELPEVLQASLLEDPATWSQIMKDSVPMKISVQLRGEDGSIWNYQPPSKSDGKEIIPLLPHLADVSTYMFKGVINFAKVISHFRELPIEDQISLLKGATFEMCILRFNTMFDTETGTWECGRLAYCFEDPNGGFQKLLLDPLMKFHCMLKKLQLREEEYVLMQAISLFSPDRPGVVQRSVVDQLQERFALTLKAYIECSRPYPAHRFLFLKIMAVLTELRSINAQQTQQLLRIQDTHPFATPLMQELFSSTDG
Cytochrome P450 2D6 (Homo sapiens), sequence (P10635 whole entry, looked up): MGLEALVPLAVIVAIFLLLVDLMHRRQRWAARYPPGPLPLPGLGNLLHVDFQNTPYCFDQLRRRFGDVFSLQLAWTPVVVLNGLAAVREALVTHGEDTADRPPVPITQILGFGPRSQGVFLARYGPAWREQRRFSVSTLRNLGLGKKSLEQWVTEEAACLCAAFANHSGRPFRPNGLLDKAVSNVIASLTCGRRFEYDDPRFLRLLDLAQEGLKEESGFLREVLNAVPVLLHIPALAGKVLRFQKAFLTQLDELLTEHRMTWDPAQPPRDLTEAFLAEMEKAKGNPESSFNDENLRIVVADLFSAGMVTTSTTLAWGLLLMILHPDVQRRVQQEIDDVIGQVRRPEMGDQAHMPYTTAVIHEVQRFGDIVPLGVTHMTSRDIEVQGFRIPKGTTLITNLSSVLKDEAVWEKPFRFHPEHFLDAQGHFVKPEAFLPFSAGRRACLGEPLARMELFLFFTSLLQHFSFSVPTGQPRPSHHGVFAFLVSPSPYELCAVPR

As for `CN(CCOc1ccc(C[C@H](Nc2ccccc2C(=O)c2ccccc2)C(=O)O)cc1)c1ccccn1`, the max response in assay [1] was 1.12%.
For `C[C@H]1[C@H](C)CC[C@]2(C(=O)O)CC[C@]3(C)C(=CC[C@@H]4[C@@]5(C)CC[C@H](O)C(C)(C)[C@@H]5CC[C@]43C)[C@H]12`, the compound was classed as inactive in assay [2], in assay [3], in assay [4], in assay [5], in assay [9] and in assay [10]. Moreover, the outcome in assay [11] was inactive. Further, the Potency result in assay [6] and in assay [7] was “inactive” in each case. Besides, in assay [8], the Potency was 3.55 µM (active).

The values are drawn from PubChem BioAssay (NCATS).
